We go through 17 compounds from PubChem BioAssay (NCATS).

The term viability denotes a read-out of living cells in per cent, often relative to untreated cells.

Results filed as inconclusive are left out. Unmarked numbers belong to inactive results. The source made the active and inactive calls. Calls follow the shape of the dose curve; as a rule, active = well fitted cell-killing curve with a large enough effect; inconclusive = small, poorly fitted or top-dose-only effect, or effect the other way; inactive = no such curve, though single readings can be large or run the other way.
Potency is read from the fitted curve at half-maximal effect.

The assay can be described thus: Quantitative High-Throughput drug screen in 47 multiple myeloma cell lines against the NCATS MIPE library collection: H1112_PLB cell viability assay (AID 1918967; also: nearly all actives have a fitted effect of over 30% in size). As to conditions: H1112 myeloma cells viability, ATP luminescence, 48 h; series mostly up to 45.8 µM; viability: at the top concentration. The essentials: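 Relative luminescence from CellTiter-Glo served as the viability signal, referenced to DMSO-treated (100%) and cell-free medium (0%) controls. Treatment lasted 48 hours at 37C with 500 cells per well.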
In the case of `CN1C2CCC1CC(OC(=O)C(CO)c1ccccc1)C2` (configuration not stated), the “viability” value was 103%.

Consider `CCN1CCCC1CNC(=O)c1cc(S(=O)(=O)CC)c(N)cc1OC` (configuration not stated), for which the “viability” value is 128%. `O=C(Nc1ccc([N+](=O)[O-])cc1Cl)c1cc(Cl)ccc1O`: the Potency is 1.32 µM (active). As for `O=C1Cc2cc(CCN3CCN(c4nsc5ccccc45)CC3)c(Cl)cc2N1`, the Potency was 23.5 µM (active).

With `CC[C@@]1(O)C(=O)OCc2c1cc1n(c2=O)Cc2cc3c(CN(C)C)c(O)ccc3nc2-1`, the Potency was 0.418 µM (active).

With `Cc1cc(C(C)(C)C)c(O)c(C)c1CC1=NCCN1`, the “viability” value is 112%. With `CS(=O)(=O)CCNCc1ccc(-c2ccc3ncnc(Nc4ccc(OCc5cccc(F)c5)c(Cl)c4)c3c2)o1`, the Potency was 0.0743 µM (active).

On to `CC(=O)OCC(CCn1cnc2cnc(N)nc21)COC(C)=O`, for which the “viability” value was 117%. `O=C1c2c(O)ccc(O)c2C(=O)c2c(NCCNCCO)ccc(NCCNCCO)c21`: the Potency was 0.332 µM (active).

For `O=C(C1CCCCC1)N1CC(=O)N2CCc3ccccc3C2C1` (configuration not stated), the “viability” value is 126%. On the same count and under the same terms, for `Cc1cc(C(C)(C)C)cc(C)c1CC1=NCCN1` the value was 102%; for `NC(=O)OCC(COC(N)=O)c1ccccc1`, 97.8%.

As to `CC(C)C(=O)Nc1ccc([N+](=O)[O-])c(C(F)(F)F)c1`, the Potency was 3.32 µM (active). Take `CC1(C)O[C@H]2CC(=O)OC[C@]23[C@H]2CC[C@@]4(C)[C@H](c5ccoc5)OC(=O)[C@H]5O[C@]54[C@]2(C)C(=O)C[C@@H]13`: the “viability” value is 106%. Turning to `CCC1(c2ccccc2)C(=O)NCNC1=O`, the Potency was 2.96 µM (active).

Regarding `CCOC(=O)Nc1ccc(NCc2ccc(F)cc2)nc1N`, the “viability” value is 95.5%. In the case of `CN1CCC(=C2c3ccccc3CC(=O)c3sccc32)CC1`, the Potency is 6.62 µM (active).
